These results are taken from paper PMC5540273 (PLoS ONE, 2017).

Some test systems named below: PRKCQ; PRKD1; PRKD2; PRKD3; PRKG1; PRKG2; PRKX; PRP4; QSK; RAF1; RET; RIOK1; RIOK2; RIOK3; RIPK1; RIPK2; RIPK4; RIPK5.
Conditions in all cases: concentration: 1 μM, replicates: in singlicate; n = 1
The next assay concerns T1, PRKR.
T1 construct: gene EIF2AK2

The test system of another assay is T2, PYK2.
T2 construct: gene PTK2B
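Also: KINOMEscan kinase panel screen.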

Turning to `O=C(Nc1n[nH]c2cc(-c3cccc(F)c3F)ccc12)C1CC1` [SB-733894], the “%Inh” value with PRKCQ is given as 19%; in the assay on PRKD1 it was 0%; in the assay on PRKD2, 0%; in the assay on PRKD3, 0%; in the assay with PRKG1, 0%; in the assay on PRKG2 it was 0%. Moreover, the “%Inh” value in the assay on PRKR was 3%; with PRKX, 0%; in the assay on PRP4, 4%; with PYK2 it was 0%; with QSK it was 26%; in the assay on RAF1 it was 12%. In addition, the “%Inh” value with RET came to 0%; with RIOK1 it was 47%; in the assay with RIOK2 it was 0%; in the assay with RIOK3 it was 52%; in the assay on RIPK1, 72%; in the assay with RIPK2, 0%. For the same compound, the “%Inh” value was 18% in the assay on RIPK4 and 31% in the assay on RIPK5.
Turning to `Cc1c(O)cccc1Nc1ccnc2ccc(C(F)(F)F)cc12.Cl` [GW466413], the “%Inh” value worked out at 0% with PRKCQ; 0% in the assay on PRKD1; 0% in the assay with PRKD2; 0% in the assay with PRKD3; 5% in the assay with PRKG1; 0% in the assay with PRKG2. Also, the “%Inh” value with PRKR was 0%; in the assay on PRKX, 0%; in the assay with PRP4 it was 4%; in the assay on PYK2, 0%; in the assay on QSK it was 3%; in the assay on RAF1 it was 23%. Further, the “%Inh” value in the assay with RET is 24%; with RIOK1 it was 34%; in the assay with RIOK2 it was 2%; in the assay on RIOK3, 0%; in the assay on RIPK1 it was 3%; with RIPK2, 21%. Also, the “%Inh” value in the assay with RIPK4 and in the assay with RIPK5 was 0% in each case.
As to `Cc1nnc(-c2ccc3occ(-c4ccc(S(C)=O)cc4)c3c2)[nH]1` (stereo not shown), the “%Inh” value in the assay with PRKCQ is recorded as 0%; in the assay on PRKD1, 0%; with PRKD2, 4%; in the assay on PRKD3, 0%; in the assay on PRKG1, 0%; with PRKG2 it was 0%. Further, the “%Inh” value is 0% in the assay on PRKR; 51% in the assay with PRKX; 10% in the assay with PRP4; 26% in the assay with PYK2; 3% in the assay with QSK; 4% with RAF1. For the same compound, the “%Inh” value in the assay on RET came to 31%; in the assay on RIOK1, 13%; in the assay with RIOK2, 31%; in the assay on RIOK3, 0%; in the assay on RIPK1, 100%; in the assay on RIPK2, 13%. Also, the “%Inh” value with RIPK4 and in the assay on RIPK5 was 0% in each case.
On to `Cc1cccc(-c2nc(Nc3ccc4[nH]ncc4c3)c3ccccc3n2)n1` [GW857175], for which the “%Inh” value in the assay on PRKCQ is on record as 27%; in the assay on PRKD1, 99.8%; in the assay on PRKD2, 99.9%; in the assay with PRKD3 it was 98.1%; in the assay with PRKG1 it was 0%; with PRKG2, 2%. Besides, the “%Inh” value amounted to 0% with PRKR; 0% in the assay with PRKX; 13% in the assay on PRP4; 0% in the assay on PYK2; 4% with QSK; 8% in the assay on RAF1. In addition, the “%Inh” value is 13% in the assay with RET; 39% in the assay with RIOK1; 8% with RIOK2; 29% with RIOK3; 0% in the assay on RIPK1; 0% with RIPK2. In addition, the results for the “%Inh” value in the assay with RIPK4 and with RIPK5 were 44% and 35%, respectively.
Regarding `COc1ccc(Nc2nccc(NCCNC(=O)Nc3ccccc3F)n2)cc1` [GSK1379901], the “%Inh” value worked out at 0% with PRKCQ; 0% in the assay on PRKD1; 83% with PRKD2; 0% in the assay on PRKD3; 8% in the assay on PRKG1; 0% in the assay with PRKG2. The “%Inh” value was 1% in the assay with PRKR; 5% with PRKX; 14% with PRP4; 8% in the assay with PYK2; 3% in the assay with QSK; 20% in the assay with RAF1. For the same compound, the “%Inh” value with RET is given as 17%; in the assay on RIOK1, 40%; in the assay on RIOK2, 0%; in the assay on RIOK3, 39%; with RIPK1, 33%; with RIPK2 it was 22%. Besides, the “%Inh” value with RIPK4 is 11%; in the assay on RIPK5 it was 6%.
Consider `Cc1ccc(NC(=O)Nc2cccc(Cl)c2)cc1-c1ccc(C(=O)Nc2ccncc2)cc1` [GSK1398468], for which the “%Inh” value with PRKCQ was 11%; in the assay on PRKD1, 0%; in the assay on PRKD2 it was 1%; with PRKD3 it was 22%; in the assay on PRKG1 it was 1%; in the assay on PRKG2 it was 0%. Besides, the “%Inh” value amounted to 1% in the assay on PRKR; 80% with PRKX; 47% in the assay with PRP4; 0% with PYK2; 0% in the assay on QSK; 91.4% with RAF1. Moreover, the “%Inh” value amounted to 1% in the assay on RET; 40% in the assay with RIOK1; 0% in the assay with RIOK2; 59% in the assay on RIOK3; 5% in the assay with RIPK1; 6% with RIPK2. In addition, the “%Inh” value was determined as 22% in the assay on RIPK4 and 0% with RIPK5.
For the compound `Cc1ccc(NC(=O)Nc2cc(C(C)(C)C)nn2-c2ccccc2)cc1` [GSK1014915], the “%Inh” value is 0% with PRKCQ; 7% in the assay with PRKD1; 0% in the assay with PRKD2; 18% in the assay with PRKD3; 11% in the assay with PRKG1; 0% in the assay on PRKG2. The “%Inh” value in the assay on PRKR is listed as 0%; with PRKX, 57%; in the assay with PRP4, 1%; with PYK2 it was 4%; in the assay with QSK, 13%; in the assay on RAF1, 89%. The “%Inh” value was 46% in the assay on RET; 18% in the assay with RIOK1; 0% with RIOK2; 0% in the assay on RIOK3; 9% in the assay with RIPK1; 6% in the assay on RIPK2. For the same compound, the “%Inh” value in the assay with RIPK4 stood at 12%; with RIPK5, 0%.
`CC1=C(C(=O)Nc2cc3cn[nH]c3cc2F)C(c2ccc(C(F)(F)F)cc2)CC(=O)N1` (stereo not shown) [GSK429286]: the “%Inh” value in the assay with PRKCQ came out at 28%; in the assay on PRKD1 it was 22%; in the assay with PRKD2 it was 4%; with PRKD3, 0%; with PRKG1 it was 30%; in the assay on PRKG2, 0%. Besides, the “%Inh” value is listed as 0% with PRKR; 87% in the assay with PRKX; 7% in the assay on PRP4; 10% in the assay with PYK2; 14% with QSK; 5% in the assay with RAF1. In addition, the “%Inh” value in the assay with RET came out at 44%; in the assay with RIOK1 it was 34%; with RIOK2, 23%; in the assay on RIOK3, 0%; in the assay with RIPK1 it was 0%; with RIPK2, 12%. Also, the “%Inh” value in the assay on RIPK4 turned out to be 13%; in the assay on RIPK5, 1%.
As for `Cl.c1ccc(-c2n[nH]cc2-c2ccnc(-c3ccc(CN4CCOCC4)cc3)c2)nc1` [GW776245], the “%Inh” value was 0% in the assay on PRKCQ; 62% in the assay on PRKD1; 44% in the assay with PRKD2; 28% in the assay on PRKD3; 0% in the assay on PRKG1; 16% in the assay on PRKG2. Moreover, the “%Inh” value with PRKR turned out to be 0%; in the assay with PRKX, 0%; in the assay with PRP4, 0%; in the assay with PYK2, 14%; in the assay with QSK, 0%; with RAF1 it was 37%. Moreover, the “%Inh” value was found to be 0% in the assay on RET; 19% in the assay with RIOK1; 0% with RIOK2; 20% in the assay with RIOK3; 11% in the assay on RIPK1; 36% with RIPK2. Moreover, the “%Inh” value with RIPK4 and in the assay with RIPK5 was 0% each time.
On to `O=C(Nc1ccccc1)Nc1cccc(Oc2ccc3nccn3n2)c1`, for which the “%Inh” value with PRKCQ is recorded as 10%; in the assay on PRKD1 it was 0%; with PRKD2, 7%; in the assay with PRKD3, 0%; with PRKG1 it was 4%; with PRKG2 it was 0%. Besides, the “%Inh” value is listed as 0% in the assay with PRKR; 0% in the assay on PRKX; 26% with PRP4; 60% with PYK2; 0% in the assay with QSK; 21% in the assay on RAF1. In addition, the “%Inh” value in the assay with RET amounted to 8%; in the assay with RIOK1, 48%; in the assay on RIOK2, 0%; in the assay with RIOK3 it was 15%; in the assay with RIPK1, 2%; with RIPK2, 0%. The “%Inh” value with RIPK4 and in the assay on RIPK5 was 0% each time.
In the case of `O=C(Nc1ccc2c(c1)OCO2)NC1CCN(c2ccnc(Nc3ccc(F)cc3)n2)C1` (stereo not shown) [GSK1379724], the “%Inh” value with PRKCQ was 0%; in the assay with PRKD1, 16%; with PRKD2, 5%; with PRKD3, 0%; with PRKG1, 0%; in the assay on PRKG2, 0%. In addition, the “%Inh” value was 0% with PRKR; 0% in the assay on PRKX; 17% in the assay on PRP4; 0% with PYK2; 8% in the assay on QSK; 16% in the assay with RAF1. Also, the “%Inh” value in the assay on RET is reported as 22%; in the assay on RIOK1, 9%; in the assay on RIOK2 it was 0%; in the assay with RIOK3 it was 5%; with RIPK1, 0%; in the assay with RIPK2 it was 0%. In addition, the “%Inh” value in the assay with RIPK4 is recorded as 11%; with RIPK5, 0%.
